Reference: PubChem BioAssay (NCATS)
Inconclusive results are not listed. Values without a mark were called inactive. Calls follow the shape of the dose curve; as a rule, active = well fitted inhibition curve with a large enough effect; inconclusive = small, poorly fitted or top-dose-only effect; inactive = flat fitted curve, though single readings scatter.

What follows are compounds tested against Calcium and integrin-binding protein 1 (Homo sapiens) (UniProt Q99828) (assay: Primary qHTS for Identification of Calcium Integrin Binding Protein 1 (CIB1) Competitor (AID 1508620;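 also: GST tagged CIB1 binding a fluorescein labelled alphaIIb integrin peptide tracer; top concentration of the series differs between compounds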)). Conditions: CIB1-GST / FITC-alphaIIb peptide fluorescence polarization; series mostly up to 114 µM; activity change, negative = inhibition: at the top concentration.
Sequence of Calcium and integrin-binding protein 1 (Homo sapiens) (Q99828 whole entry, looked up): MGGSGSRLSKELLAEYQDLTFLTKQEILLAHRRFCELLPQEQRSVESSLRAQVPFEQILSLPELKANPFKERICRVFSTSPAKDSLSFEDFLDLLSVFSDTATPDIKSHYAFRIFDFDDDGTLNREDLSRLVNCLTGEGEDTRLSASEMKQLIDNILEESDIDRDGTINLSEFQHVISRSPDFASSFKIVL
How it was run: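 Fluorescence polarization competition: CIB1-GST (1 uM final) preincubated with compound 15 min at room temperature, then FITC-labeled alphaIIb peptide (100 nM final) added for another 15 min. Polarization read at Ex 480/Em 540.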
% is scaled to controls: 0 for no effect and ±100 for the full control effect.

Compared with `C=CC(C)(C)C12C=C(OC)C(=O)N3C(C(C)C)C(=O)NC31N(OC)c1ccccc12` (configuration not stated), `COc1cc(C)c(C(=O)O[C@H]2[C@@H](OC(C)=O)[C@H](n3ccc(=O)[nH]c3=O)O[C@@H]2CO)c(OC)c1` is lower in “activity change, negative = inhibition” value: 0.665% [at 57.7 µM] for the first, -3.19% [at 57.7 µM] for the second.

First: CC(C)C(=O)OC[C@H]1O[C@H](O[C@H]2O[C@H](CO)[C@@H](O)[C@H](O)[C@H]2O)[C@H](O)[C@@H](O)[C@@H]1O
Second: OC[C@H]1O[C@@H](O[C@H]2[C@H](OCCc3ccccc3)O[C@H](CO)[C@@H](O)[C@@H]2O)[C@H](O)[C@@H](O)[C@@H]1O
The “activity change, negative = inhibition” value of the first is higher: 0.761% [at 57.7 µM] for the first, 0.664% [at 57.7 µM] for the second.

First: C/C(=C\CCC(C)CCO)C(=O)OC1(C)CCC2C(C(=O)O)=COC(OC3OC(CO)C(O)C(O)C3O)C21 (configuration not stated)
Second: C=C1C(O)CC2C(C(=O)O)=COC(O[C@@H]3O[C@H](COC(=O)/C=C/c4ccc(O)cc4)[C@@H](O)[C@H](O)[C@H]3O)C12 (some centres not stated)
The “activity change, negative = inhibition” value of the first is lower: -4.62% [at 57.7 µM] for the first, 4.72% [at 57.7 µM] for the second.

Going from `C=C(C)C1CCC2(C(=O)O)CCC3(C(=O)O)C(CCC4C5(C)CCC(O)C(C)(C(=O)O)C5CCC43C)C12` (configuration not stated) to `COC(=O)c1cc(OC)cc(OC)c1C(=O)c1c(OC)cc2c(c1O)C1CCCC(C)(O2)O1` (configuration not stated), the “activity change, negative = inhibition” value rises from -0.535% [at 57.7 µM] to 1.41% [at 57.7 µM].

First: COc1cc(C(=O)O)ccc1OC1OC(CO)C(O)C(O)C1O (configuration not stated)
Second: COc1cc(C2c3cc4c(c(O)c3CC(CO)C2C(=O)O)OCO4)cc(OC)c1O (configuration not stated)
The “activity change, negative = inhibition” value of the first is higher: 3.54% [at 57.7 µM] for the first, -1.28% [at 57.7 µM] for the second.

Compared with `Cc1cc(C)c(Nc2ccnc(Nc3ccc(C#N)cc3)n2)c(C)c1`, `CC1COC(Nc2ccc3ncnc(Nc4ccc(OCc5nccs5)c(Cl)c4)c3c2)=N1` (configuration not stated) is higher in “activity change, negative = inhibition” value: 0.294% for the first, 4.92% for the second.

First: O=C(Cc1ccc(-c2ccccc2)cc1)NC1CCC1
Second: O=C(Nc1ccccc1)N1CCN(Cc2ccc3ccccc3n2)CC1
The “activity change, negative = inhibition” value of the first is higher: -2.41% for the first, -3.39% for the second.

Compared with `CC(C)c1cc(C(=O)N2CC[C@H](NC(=O)C3CC3)C2)n[nH]1`, `CCOc1cc(N2CCC(O)CC2)ccc1Nc1ncc2c(n1)N(C1CCCC1)CCC(=O)N2C` is lower in “activity change, negative = inhibition” value: 0.214% for the first, -0.402% for the second.

Going from `Cc1cccc(-c2[nH]c(Cc3cccc(C(N)=O)c3)nc2-c2ccc3nccnc3c2)n1` to `Cc1c(C(=O)N2CCOc3ccc(-c4ccc(N)nc4)cc3C2)ccc(S(C)(=O)=O)c1F`, the “activity change, negative = inhibition” value rises from -4.62% to 2.21%.

Compared with `Cc1ccc(C(=O)Nc2noc3ccccc23)cc1`, `O=C(Nc1ccc(S(=O)(=O)Nc2nccs2)cc1)C(c1ccccc1)c1ccccc1` is higher in “activity change, negative = inhibition” value: -5.67% for the first, -2.51% for the second.

First: O=S(=O)(c1ccccc1)c1cnc2c(N3CCNCC3)cccc2c1
Second: c1ccc(-c2ncc(CN3CCN(c4ncccn4)CC3)[nH]2)cc1
The “activity change, negative = inhibition” value of the first is lower: -9.45% for the first, 0.649% for the second.

Going from `COC(=O)N[C@@H](C)CNc1nccc(-c2cn(C(C)C)nc2-c2cc(Cl)cc(NS(C)(=O)=O)c2F)n1` to `CC(C)S(=O)(=O)NC[C@H](C)c1ccc(NC(=O)c2cc(F)cc(F)c2)cc1`, the “activity change, negative = inhibition” value falls from 2.6% to -4.08%.

For `C=C1OC2CC(C(=O)O)C=CC2NC1=O` (configuration not stated), the “activity change, negative = inhibition” value was 0.429%.

Compared with `CC(=O)N1CCc2ccc(O)c(OC3OC(COC4OCC(O)(CO)C4O)C(O)C(O)C3O)c2C1Cc1ccc(O)cc1` (configuration not stated), `C=C[C@H]1[C@H](O[C@@H]2O[C@H](CO)[C@@H](O)[C@H](O)[C@H]2O)OC=C(C(=O)OC)[C@H]1C[C@@H]1c2cc(O)c(O)cc2CCN1C(C)=O` is higher in “activity change, negative = inhibition” value: -1.42% [at 30.2 µM] for the first, 3.68% [at 30.2 µM] for the second.

Compared with `C[C@@H]1O[C@@H](O[C@H]2[C@H](O[C@H]3[C@H](O[C@H]4CC[C@@]5(C)C(CC[C@]6(C)C5CC=C5[C@@H]7CC(C)(C)C[C@@H](O)[C@]7(C)CC[C@]56C)[C@@]4(C)CO)O[C@H](C(=O)O)[C@@H](O)[C@@H]3O)OC[C@H](O)[C@@H]2O)[C@H](O)[C@H](O)[C@H]1O` (some centres not stated), `CC1(C)CC[C@]2(C(=O)O[C@@H]3O[C@H](CO)[C@@H](O)[C@H](O)[C@H]3O)CC[C@]3(C)C(=CCC4[C@@]5(C)CC[C@H](O[C@@H]6O[C@H](C(=O)O)[C@@H](O)[C@H](O)[C@H]6O)[C@@](C)(CO)C5CC[C@]43C)C2C1` (some centres not stated) is higher in “activity change, negative = inhibition” value: 2.13% [at 30.2 µM] for the first, 3.48% [at 30.2 µM] for the second.

Compared with `CC(=O)C1=CCC2C3CCC4CC(O[C@@H]5O[C@H](CO)[C@@H](O[C@@H]6O[C@@H](C)[C@H](O)[C@@H](O)[C@H]6O)[C@H](O)[C@H]5O[C@@H]5O[C@H](CO)[C@@H](O)[C@H](O)[C@H]5O)CCC4(C)C3CCC12C` (some centres not stated), `CC(C)=CCC[C@](C)(O)[C@H]1CC[C@]2(C)[C@@H]1[C@H](O)CC1[C@@]3(C)CC[C@H](O)C(C)(C)C3[C@@H](O[C@@H]3O[C@H](CO)[C@@H](O)[C@H](O)[C@H]3O[C@@H]3OC[C@@H](O)[C@H](O)[C@H]3O)C[C@]12C` (some centres not stated) is lower in “activity change, negative = inhibition” value: 3.17% [at 30.2 µM] for the first, -1.67% [at 30.2 µM] for the second.

For `CC1(C)CCC2(C(=O)OC3OC(CO)C(O)C(O)C3O)CCC3(C)C(=CCC4C5(C)CCC(O)C(C)(C(=O)O)C5CCC43C)C2C1O` (configuration not stated), the “activity change, negative = inhibition” value was -2.85% [at 30.2 µM].
